Structures are written as SMILES. This is part of a sample that, as a whole, favours compounds with a hit. Of some 79,000 tested, about 15% had one in any assay. Unmarked numbers belong to inactive results. Active and inactive are the calls of the source. No stated cut-off is given here; in the data, active means growth inhibition above about 70%; inactive means the rest.

Assay [1] in a line: NCI Yeast Anticancer Drug Screen. Data for the rad50 strain (AID 155).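 Further: 0% = growth of vehicle-only cultures of the same strain.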 To be noted: S. cerevisiae rad50 strain growth inhibition, hits give high values. The method in brief: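 Relative growth inhibition (compound vs vehicle) was measured in yeast with a defined repair-gene alteration.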
Assay [2] in a line: NCI Yeast Anticancer Drug Screen. Data for the mec2-1 strain (AID 157). As to conditions: S. cerevisiae mec2-1 strain, hits give high values. The method, boiled down: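 Compounds were applied to mec2-1 yeast cells. Their growth was then compared with that of vehicle-treated cultures to give growth inhibition.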
A short description of assay [3]: NCI Yeast Anticancer Drug Screen. Data for the sgs1 mgt1 strain (AID 161).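 Further: 0% = growth of cultures given vehicle only.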 As to conditions: S. cerevisiae sgs1 mgt1 strain, hits give high values. The method, boiled down: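 This yeast growth screen uses a strain with defined DNA-repair lesions; compound-treated growth is compared with vehicle-treated growth.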
A short description of assay [4]: NCI Yeast Anticancer Drug Screen. Data for the cln2 rad14 strain (AID 165).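 Further: 0% = growth equal to vehicle treated cultures.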 As to conditions: S. cerevisiae cln2 rad14 strain, hits give high values. The method, boiled down: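 Strain: cln2 rad14 yeast, altered in cell cycle control and DNA damage repair. Read-out: growth inhibition vs vehicle.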
Assay [5] in a line: NCI Yeast Anticancer Drug Screen. Data for the bub3 strain (AID 167). As to conditions: S. cerevisiae bub3 mutant strain, hits give high values. The method, boiled down: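 Screening used yeast with an engineered genetic alteration affecting cell cycle control. Compound-exposed cultures were compared with vehicle cultures, and reduced growth was taken as inhibition.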
Assay [6] can be described thus: NCI Yeast Anticancer Drug Screen. Data for the mlh1 rad18 strain (AID 175). To be noted: S. cerevisiae mlh1 rad18 strain growth inhibition, hits give high values. The method in brief:
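A repair-deficient yeast strain is exposed to test compound, and growth is scored relative to vehicle-treated controls.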

The mark [7] stands for this setting: at 5.0 µM (retest, dose inferred, filed as 0.5).
The mark [8] stands for this setting: at 50.0 µM (retest, dose inferred, filed as 5.0).

As for `CCOC(=O)c1cn(CC)c2cc(-n3cccc3)ccc2c1=O`, the growth inhibition in assay [1] (setting [7]) is -3%; in assay [1] (setting [8]) it was 28%; in assay [1] (at 50.0 µM) it was 31.4%; in assay [2] (setting [7]), -1%; in assay [2] (setting [8]), 21%; in assay [2] (at 50.0 µM), 20.6%. The growth inhibition was -2% in assay [3] (setting [7]); 39% in assay [3] (setting [8]); 56.4% in assay [3] (at 50.0 µM); -2% in assay [4] (setting [7]); 17% in assay [4] (setting [8]); 22.2% in assay [4] (at 50.0 µM). The growth inhibition in assay [5] (setting [7]) was 0%; in assay [5] (setting [8]), 27%; in assay [5] (at 50.0 µM) it was 33.5%; in assay [6] (setting [7]), 1%; in assay [6] (setting [8]) it was 50%; in assay [6] (at 50.0 µM) it was 47.2%.

Take `C=C1CC(COc2ccc3c(C)cc(=O)oc3c2)(c2ccccc2)OC1=O` (stereo not given): the growth inhibition in assay [1] (setting [7]) is 32%; in assay [1] (setting [8]), 8%; in assay [1] (at 50.0 µM) it was 36%; in assay [2] (setting [7]), -6%; in assay [2] (setting [8]), 17%; in assay [2] (at 50.0 µM) it was 27%. For the same compound, the growth inhibition is 17% in assay [3] (setting [7]); 32% in assay [3] (setting [8]); 59.6% in assay [3] (at 50.0 µM); -20% in assay [4] (setting [7]); -6% in assay [4] (setting [8]); 32% in assay [4] (at 50.0 µM). Also, the growth inhibition was 32% in assay [5] (setting [7]); 30% in assay [5] (setting [8]); 30.2% in assay [5] (at 50.0 µM); -10% in assay [6] (setting [7]); 22% in assay [6] (setting [8]); 41.6% in assay [6] (at 50.0 µM).

In the case of `Cc1cc(Cl)c2cc(Cc3ccc(Br)cc3)ccc2n1`, the growth inhibition in assay [1] (setting [7]) is -3%; in assay [1] (setting [8]) it was 10%; in assay [1] (at 50.0 µM), 16.5%; in assay [2] (setting [7]) it was -10%; in assay [2] (setting [8]) it was 20%; in assay [2] (at 50.0 µM), 36%. In addition, the growth inhibition in assay [3] (setting [7]) is 11%; in assay [3] (setting [8]), 37%; in assay [3] (at 50.0 µM), 43.9%; in assay [4] (setting [7]) it was 1%; in assay [4] (setting [8]), -1%; in assay [4] (at 50.0 µM) it was 50.6%. Moreover, the growth inhibition in assay [5] (setting [7]) is 4%; in assay [5] (setting [8]), 12%; in assay [5] (at 50.0 µM), 37.6%; in assay [6] (setting [7]) it was 15%; in assay [6] (setting [8]) it was 15%; in assay [6] (at 50.0 µM), 55.9%.

Take `Cc1nc(-c2ccc(N=Cc3ccc(N(CCOS(C)(=O)=O)CCOS(C)(=O)=O)cc3Cl)cc2)c(C)s1`: the growth inhibition in assay [1] (setting [7]) is 1%; in assay [1] (setting [8]), 33%; in assay [1] (at 50.0 µM), 40.1%; in assay [2] (setting [7]) it was -68%; in assay [2] (setting [8]), -1%; in assay [2] (at 50.0 µM), 13.1%. Also, the growth inhibition was 2% in assay [3] (setting [7]); 17% in assay [3] (setting [8]); 55.3% in assay [3] (at 50.0 µM); 6% in assay [4] (setting [7]); -4% in assay [4] (setting [8]); -9.2% in assay [4] (at 50.0 µM). The growth inhibition in assay [5] (setting [7]) is 0%; in assay [5] (setting [8]), -1%; in assay [5] (at 50.0 µM), -8.8%; in assay [6] (setting [7]), 4%; in assay [6] (setting [8]), 37%; in assay [6] (at 50.0 µM), 73% (active).

With `Cc1ncn(-c2ccccc2O)c1C`, the growth inhibition is -3% in assay [1] (setting [7]); 7% in assay [1] (setting [8]); -10.3% in assay [1] (at 50.0 µM); -8% in assay [2] (setting [7]); -20% in assay [2] (setting [8]); 8.05% in assay [2] (at 50.0 µM). For the same compound, the growth inhibition in assay [3] (setting [7]) is -7%; in assay [3] (setting [8]) it was -14%; in assay [3] (at 50.0 µM), -28.7%; in assay [4] (setting [7]), -2%; in assay [4] (setting [8]) it was -8%; in assay [4] (at 50.0 µM) it was 31.7%. In addition, the growth inhibition is -3% in assay [5] (setting [7]); -27% in assay [5] (setting [8]); -5.75% in assay [5] (at 50.0 µM); -9% in assay [6] (setting [7]); 9% in assay [6] (setting [8]); -28.3% in assay [6] (at 50.0 µM).

In the case of `C=C(CN(C)C)C(=O)c1ccccc1`, the growth inhibition was -5% in assay [1] (setting [7]); 4% in assay [1] (setting [8]); 56.6% in assay [1] (at 50.0 µM); 8% in assay [2] (setting [7]); 41% in assay [2] (setting [8]); 65% in assay [2] (at 50.0 µM). For the same compound, the growth inhibition in assay [3] (setting [7]) is 8%; in assay [3] (setting [8]), 17%; in assay [3] (at 50.0 µM), 56%; in assay [4] (setting [7]) it was -26%; in assay [4] (setting [8]), 12%; in assay [4] (at 50.0 µM), 9.55%. Also, the growth inhibition was -20% in assay [5] (setting [7]); 19% in assay [5] (setting [8]); 77.7% (active) in assay [5] (at 50.0 µM); -4% in assay [6] (setting [7]); 17% in assay [6] (setting [8]); 74.8% (active) in assay [6] (at 50.0 µM).

Regarding `Cn1c(=S)sc2nc3ccccc3n2c1=S`, the growth inhibition was 49% in assay [1] (setting [7]); 96% (active) in assay [1] (setting [8]); 82.3% (active) in assay [1] (at 50.0 µM); 12% in assay [2] (setting [7]); 97% (active) in assay [2] (setting [8]); 97% (active) in assay [2] (at 50.0 µM). For the same compound, the growth inhibition was 37% in assay [3] (setting [7]); 98% (active) in assay [3] (setting [8]); 92.2% (active) in assay [3] (at 50.0 µM); 18% in assay [4] (setting [7]); 98% (active) in assay [4] (setting [8]); 90% (active) in assay [4] (at 50.0 µM). Also, the growth inhibition in assay [5] (setting [7]) was 14%; in assay [5] (setting [8]) it was 98% (active); in assay [5] (at 50.0 µM), 87.4% (active); in assay [6] (setting [7]), 54%; in assay [6] (setting [8]), 97% (active); in assay [6] (at 50.0 µM), 97.9% (active).

Consider `Cc1ccccc1C1SCc2nc3ccccc3n21` (stereo not given), for which the growth inhibition is -9% in assay [1] (setting [7]); -7% in assay [1] (setting [8]); -17.1% in assay [1] (at 50.0 µM); -3% in assay [2] (setting [7]); -4% in assay [2] (setting [8]); 8.3% in assay [2] (at 50.0 µM). Besides, the growth inhibition in assay [3] (setting [7]) is -5%; in assay [3] (setting [8]) it was 1%; in assay [3] (at 50.0 µM), 14.7%; in assay [4] (setting [7]), -13%; in assay [4] (setting [8]) it was -20%; in assay [4] (at 50.0 µM) it was 75.3% (active). Further, the growth inhibition was -4% in assay [5] (setting [7]); -1% in assay [5] (setting [8]); -6.4% in assay [5] (at 50.0 µM); -9% in assay [6] (setting [7]); -9% in assay [6] (setting [8]); -25.1% in assay [6] (at 50.0 µM).

As to `CC(=O)OC1=CC(n2cc(F)c(=O)[nH]c2=O)OC(C)C1=O` (stereo not given), the growth inhibition was 23% in assay [1] (setting [7]); 58% in assay [1] (setting [8]); 69.7% in assay [1] (at 50.0 µM); 13% in assay [2] (setting [7]); 85% (active) in assay [2] (setting [8]); 88.4% (active) in assay [2] (at 50.0 µM). Besides, the growth inhibition was 24% in assay [3] (setting [7]); 64% in assay [3] (setting [8]); 86.5% (active) in assay [3] (at 50.0 µM); 19% in assay [4] (setting [7]); 4% in assay [4] (setting [8]); 37.5% in assay [4] (at 50.0 µM). Further, the growth inhibition in assay [5] (setting [7]) was 15%; in assay [5] (setting [8]) it was -13%; in assay [5] (at 50.0 µM), 62.1%; in assay [6] (setting [7]) it was 20%; in assay [6] (setting [8]) it was 57%; in assay [6] (at 50.0 µM) it was 51.7%.

As to `CC(=O)c1sc(Nc2ccc(Cl)c(Cl)c2)nc1C`, the growth inhibition in assay [1] (setting [7]) was 8%; in assay [1] (setting [8]) it was 35%; in assay [1] (at 50.0 µM), 95% (active); in assay [2] (setting [7]), 4%; in assay [2] (setting [8]) it was 19%; in assay [2] (at 50.0 µM) it was 81% (active). The growth inhibition in assay [3] (setting [7]) was 27%; in assay [3] (setting [8]), 22%; in assay [3] (at 50.0 µM), 97% (active); in assay [4] (setting [7]), 1%; in assay [4] (setting [8]), 35%; in assay [4] (at 50.0 µM), 91.2% (active). Also, the growth inhibition is 1% in assay [5] (setting [7]); 56% in assay [5] (setting [8]); 81.8% (active) in assay [5] (at 50.0 µM); 15% in assay [6] (setting [7]); 47% in assay [6] (setting [8]); 93.2% (active) in assay [6] (at 50.0 µM).
